Results as given in PubChem BioAssay (NCI).
About 79,000 compounds went through this panel and 15% of them were active in at least one assay; those are over-represented in the sample as a whole. Calls of active or inactive are those of the source. Cut-off read from the data, not from the text of the source: active = growth inhibition above about 70%; inactive = the rest.

Legend:
[1] = NCI Yeast Anticancer Drug Screen. Data for the wt1 strain (AID 149);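 note: 0% = growth of vehicle-treated wt1 cultures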; conditions: S. cerevisiae wt1 strain (SPY 50644) growth inhibition, hits give high values
Summary of the method: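 wt1 strain grown with compound or vehicle; inhibition taken from the growth difference.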

[2] = NCI Yeast Anticancer Drug Screen. Data for the rad50EPP+ strain (AID 151);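 note: 0% = growth of vehicle-treated control cultures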; conditions: S. cerevisiae rad50 mutant strain, hits give high values
Summary of the method: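 Measured: growth inhibition of rad50EPP+ yeast. Reference: vehicle-treated controls. Screen uses strains with defined genetic alterations in DNA damage repair or cell cycle control.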

[3] = NCI Yeast Anticancer Drug Screen. Data for the mgt1 strain (AID 153); conditions: S. cerevisiae mgt1 mutant growth inhibition, hits give high values
Summary of the method: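 Compounds were applied to mgt1 mutant yeast, and growth was then compared against vehicle-treated control cultures to give percent inhibition.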

[4] = NCI Yeast Anticancer Drug Screen. Data for the rad50 strain (AID 155);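 note: 0% = growth of vehicle-only cultures of the same strain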; conditions: S. cerevisiae rad50 strain growth inhibition, hits give high values
Summary of the method: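 DNA repair mutant yeast, compound exposure, growth read-out; inhibition is taken relative to vehicle.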

[5] = NCI Yeast Anticancer Drug Screen. Data for the mec2-1 strain (AID 157); conditions: S. cerevisiae mec2-1 strain, hits give high values
Summary of the method: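 Compounds were applied to mec2-1 yeast cells. Their growth was then compared with that of vehicle-treated cultures to give growth inhibition.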

[6] = NCI Yeast Anticancer Drug Screen. Data for the rad14 strain (AID 159);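 note: 0% = growth of vehicle-treated control cultures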; conditions: S. cerevisiae rad14 strain growth inhibition, hits give high values
Summary of the method: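 DNA repair-defective yeast, compound-exposed; % growth inhibition derived by comparison with vehicle-treated controls.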

[7] = NCI Yeast Anticancer Drug Screen. Data for the sgs1 mgt1 strain (AID 161);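 note: 0% = growth of cultures given vehicle only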; conditions: S. cerevisiae sgs1 mgt1 strain, hits give high values
Summary of the method: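 Percent growth inhibition was derived by comparing compound-exposed mutant yeast with vehicle-exposed cultures. The strain carries alterations in DNA damage repair.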

[8] = NCI Yeast Anticancer Drug Screen. Data for the CLN2oe strain (AID 163);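 note: 0% = growth of vehicle-only control cultures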; conditions: S. cerevisiae CLN2oe strain, hits give high values
Summary of the method: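 Cells of an engineered yeast line with disturbed cell-cycle regulation are treated with compound. Inhibition of growth is then calculated relative to the vehicle-treated reference.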

[9] = NCI Yeast Anticancer Drug Screen. Data for the cln2 rad14 strain (AID 165);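 note: 0% = growth equal to vehicle treated cultures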; conditions: S. cerevisiae cln2 rad14 strain, hits give high values
Summary of the method: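 Strain: cln2 rad14 yeast, altered in cell cycle control and DNA damage repair. Read-out: growth inhibition vs vehicle.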

[10] = NCI Yeast Anticancer Drug Screen. Data for the bub3 strain (AID 167); conditions: S. cerevisiae bub3 mutant strain, hits give high values
Summary of the method: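 In this screen, a yeast mutant lacking normal mitotic checkpoint function is challenged with compound. Relative growth versus vehicle gives the inhibition value.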

[11] = NCI Yeast Anticancer Drug Screen. Data for the wt2 strain (AID 169);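 note: 0% = growth of vehicle-treated yeast cultures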; conditions: S. cerevisiae wt2 strain growth inhibition, hits give high values
Summary of the method: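 Growth of compound-treated yeast is measured and expressed as inhibition relative to vehicle-only controls.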

[12] = NCI Yeast Anticancer Drug Screen. Data for the mlh1 strain (AID 171);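 note: 0% = growth of vehicle-treated control cultures of the same strain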; conditions: S. cerevisiae mlh1 strain growth inhibition, hits give high values
Summary of the method: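 Test agents were incubated with yeast bearing a defined DNA damage repair or cell cycle control alteration; values are growth inhibition normalised to vehicle-treated cultures.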

[13] = NCI Yeast Anticancer Drug Screen. Data for the mlh1 rad18 strain (AID 175); conditions: S. cerevisiae mlh1 rad18 strain growth inhibition, hits give high values
Summary of the method: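 A repair-deficient yeast strain is exposed to test compound, and growth is scored relative to vehicle-treated controls.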

[14] = NCI Yeast Anticancer Drug Screen. Data for the rad18 strain (AID 177); conditions: S. cerevisiae rad18 mutant growth inhibition, hits give high values
Summary of the method: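 DNA-repair-defective yeast; compound treatment; growth inhibition scored against vehicle.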

[15] = at 5.0 µM (retest, dose inferred, filed as 0.5)
[16] = at 50.0 µM (retest, dose inferred, filed as 5.0)

Measured: growth inhibition

CSc1ccc2c(c1)C(N1CCN(C)CC1)Cc1ccccc1S2 (stereo not drawn)
inactive: [1]; at 1.2 µM -58% | [1]; at 3.7 µM -61% | [1]; at 11.0 µM -57% | [1]; at 33.0 µM -6% | [2]; at 1.2 µM -27% | [2]; at 3.7 µM -45% | [2]; at 11.0 µM -37% | [2]; at 33.0 µM -4% | [3]; at 1.2 µM -33% | [3]; at 3.7 µM -31% | [3]; at 11.0 µM -49% | [4]; at 1.2 µM -34% | [4]; at 3.7 µM -47% | [4]; [15] 28% | [4]; at 11.0 µM -25% | [4]; [16] 67% | [5]; at 1.2 µM -75% | [5]; at 3.7 µM -83% | [5]; [15] 15% | [5]; at 11.0 µM -4% | [6]; at 1.2 µM -55% | [6]; at 3.7 µM -36% | [6]; at 11.0 µM 5% | [8]; at 1.2 µM -17% | [8]; at 3.7 µM 5% | [8]; at 11.0 µM 13% | [8]; at 33.0 µM 52% | [10]; at 1.2 µM -68% | [10]; at 3.7 µM -46% | [10]; at 11.0 µM 14% | [11]; at 1.2 µM -59% | [11]; at 3.7 µM -35% | [11]; at 11.0 µM -46% | [11]; at 33.0 µM 6% | [12]; at 1.2 µM -67% | [12]; at 3.7 µM -68% | [12]; at 11.0 µM -37% | [13]; [15] 35% | [14]; at 1.2 µM -44% | [14]; at 3.7 µM -72% | [14]; at 11.0 µM -44%
active: [1]; at 100.0 µM 99% | [2]; at 100.0 µM 91% | [3]; at 33.0 µM 74% | [3]; at 100.0 µM 99% | [4]; at 33.0 µM 76% | [4]; at 50.0 µM 88.1% | [4]; at 100.0 µM 98% | [5]; at 33.0 µM 83% | [5]; [16] 78% | [5]; at 50.0 µM 78.6% | [5]; at 100.0 µM 99% | [6]; at 33.0 µM 98% | [6]; at 100.0 µM 99% | [7]; [15] 98% | [7]; [16] 86% | [7]; at 50.0 µM 84.2% | [8]; at 100.0 µM 99% | [9]; [15] 91% | [9]; [16] 88% | [9]; at 50.0 µM 76% | [10]; [15] 98% | [10]; at 33.0 µM 91% | [10]; [16] 86% | [10]; at 50.0 µM 81.7% | [10]; at 100.0 µM 98% | [11]; at 100.0 µM 99% | [12]; at 33.0 µM 88% | [12]; at 100.0 µM 98% | [13]; [16] 89% | [13]; at 50.0 µM 92.8% | [14]; at 33.0 µM 75% | [14]; at 100.0 µM 98%
